PubChem BioAssay (NCATS)
Several values for one entry are separate records, joined by “and”; a condition that tells them apart may be missing. Equal values may be shown once. Results filed as inconclusive are left out. Activity calls are given as the source filed them. Unless noted, the call rests on the fitted dose curve.

What was measured:
[1] = target: Bile acid receptor (Homo sapiens) (UniProt Q96RI1); experiment: qHTS assay for small molecule agonists of farnesoid X receptor signaling (AID 588527); details: HEK293T FXR-UAS-bla, beta-lactamase ratio, 16 h; activation: stronger effect = higher value;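 further: series mostly up to about 77 µM; 0% = vehicle basal and 100% = reference agonist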
Sequence of Bile acid receptor (Homo sapiens) (Q96RI1 whole entry, looked up): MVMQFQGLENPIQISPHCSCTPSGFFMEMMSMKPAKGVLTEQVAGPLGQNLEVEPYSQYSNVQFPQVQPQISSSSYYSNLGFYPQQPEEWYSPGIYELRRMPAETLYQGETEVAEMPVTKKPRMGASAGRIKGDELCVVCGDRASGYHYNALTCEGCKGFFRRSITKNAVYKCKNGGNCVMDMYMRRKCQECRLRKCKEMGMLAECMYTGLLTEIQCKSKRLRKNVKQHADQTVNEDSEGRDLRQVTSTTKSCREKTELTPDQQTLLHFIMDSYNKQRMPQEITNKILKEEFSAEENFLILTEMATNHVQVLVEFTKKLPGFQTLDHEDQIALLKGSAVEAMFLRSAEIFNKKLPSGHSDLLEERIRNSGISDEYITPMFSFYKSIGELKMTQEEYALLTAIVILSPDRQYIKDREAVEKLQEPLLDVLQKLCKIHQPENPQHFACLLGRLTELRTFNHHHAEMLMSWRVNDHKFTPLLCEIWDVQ
How it was run: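 Quantitative HTS used FXR-UAS-bla HEK293T cells with 16 h compound incubation at 37 C. EC50 values came from concentration-response curves normalized to chenodeoxycholic acid.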

[2] = target: Bile acid receptor (Homo sapiens) (UniProt Q96RI1); experiment: qHTS assay for small molecule antagonists of farnesoid X receptor signaling (AID 588526); further: on the % scale 0 is the no-effect control and ±100 the full control effect
How it was run: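 Antagonist mode: titrated compounds tested against chenodeoxycholic acid stimulation (normalized to 50 uM CDCA and DMSO) in GeneBLAzer HEK293T cells for 16 h. Beta-lactamase read by CCF4 fluorescence; IC50 from Hill fits.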

[3] = target: Peroxisome proliferator-activated receptor delta (Homo sapiens) (UniProt Q03181); experiment: qHTS assay for small molecule agonists of peroxisome proliferator-activated receptor delta signaling (AID 588534);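 further: 0% = DMSO basal wells and 100% = positive control agonist at 10 µM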
Sequence of Peroxisome proliferator-activated receptor delta (Homo sapiens) (Q03181 whole entry, looked up): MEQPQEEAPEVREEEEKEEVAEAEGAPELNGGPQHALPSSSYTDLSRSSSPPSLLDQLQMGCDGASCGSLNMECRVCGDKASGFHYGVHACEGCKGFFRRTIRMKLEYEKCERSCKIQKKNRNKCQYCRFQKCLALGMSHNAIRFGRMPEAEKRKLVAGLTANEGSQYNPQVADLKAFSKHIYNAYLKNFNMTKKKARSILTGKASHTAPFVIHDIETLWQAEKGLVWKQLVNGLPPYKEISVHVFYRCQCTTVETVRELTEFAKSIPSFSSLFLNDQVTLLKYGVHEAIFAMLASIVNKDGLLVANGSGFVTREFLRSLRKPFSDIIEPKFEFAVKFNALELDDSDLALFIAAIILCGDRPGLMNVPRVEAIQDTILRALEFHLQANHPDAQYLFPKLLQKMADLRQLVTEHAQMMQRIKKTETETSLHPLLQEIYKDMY
How it was run: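 Cells carrying a PPAR-delta beta-lactamase reporter were treated with compounds for 18 h at 37 °C in agonist mode. CCF4 fluorescence was read after 2 h; EC50 and efficacy from Hill fits.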

[4] = qHTS assay for small molecule antagonists of peroxisome proliferator-activated receptor delta signaling (AID 588535; active means well fitted inhibition curve with a large enough effect in the signal ratio, with a control signal flat, not every such curve was filed as active; the % refers to the signal ratio;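 on max response: cells co-treated with a PPAR-delta agonist as stimulator during compound exposure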); details: HEK293T PPARd-UAS-bla, beta-lactamase FRET ratio, 18 h; 460 nm channel
How it was run: (§1)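 Antagonist-mode beta-lactamase reporter (GeneBLAzer PPAR-delta-UAS-bla) in HEK293T cells, 2% charcoal/dextran FBS, 4000 cells/well. Compound titrations, 18 h at 37 C; CCF4 ratio read, IC50 and efficacy from Hill fits.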

[5] = target: Peroxisome proliferator-activated receptor delta (Homo sapiens) (UniProt Q03181); experiment: as above
How it was run: as §1

[6] = target: Vitamin D3 receptor (Homo sapiens) (UniProt P11473); experiment: qHTS assay for small molecule antagonists of vitamin D receptor signaling (AID 588541);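 further: receptor activated by calcitriol during compound treatment; series mostly up to about 77 µM; on the % scale 0 is the no-effect control and ±100 the full control effect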
Sequence of Vitamin D3 receptor (Homo sapiens) (P11473 whole entry, looked up): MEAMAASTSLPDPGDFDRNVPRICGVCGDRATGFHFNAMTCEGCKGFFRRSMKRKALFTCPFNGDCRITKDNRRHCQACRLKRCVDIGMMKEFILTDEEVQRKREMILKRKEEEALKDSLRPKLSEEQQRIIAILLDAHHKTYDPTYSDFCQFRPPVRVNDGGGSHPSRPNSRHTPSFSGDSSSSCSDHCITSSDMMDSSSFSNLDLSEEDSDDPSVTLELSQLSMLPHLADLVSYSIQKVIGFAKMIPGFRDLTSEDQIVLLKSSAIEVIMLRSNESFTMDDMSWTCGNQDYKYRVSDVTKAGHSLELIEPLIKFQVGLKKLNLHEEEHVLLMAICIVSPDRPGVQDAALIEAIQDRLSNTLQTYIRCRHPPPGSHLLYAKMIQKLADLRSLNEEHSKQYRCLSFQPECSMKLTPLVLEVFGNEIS
How it was run: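 VDR-UAS-bla HEK293T cells in 2% charcoal-stripped FBS were stimulated with 1-alpha,25-dihydroxyvitamin D3 (3 nM final) plus compound for 16 h at 37 C. The beta-lactamase CCF4 readout was normalized to 50 nM agonist and DMSO, and Hill fits gave IC50.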

[7] = target: Vitamin D3 receptor (Homo sapiens) (UniProt P11473); experiment: qHTS assay for small molecule agonists of vitamin D receptor signaling (AID 588543);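 further: 0% = DMSO basal and 100% = reference agonist control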
How it was run: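 Reporter cells (HEK293T, VDR-UAS-bla) were seeded in medium with 2% charcoal-stripped serum and incubated 5 h, then compounds in concentration series were added for 16 h at 37 °C. Stimulation was scaled between DMSO basal and 50 nM 1α,25-dihydroxyvitamin D3.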

[8] = target: Retinoic acid receptor RXR-alpha (Homo sapiens) (UniProt P19793); experiment: qHTS assay for small molecule agonists of retinoid X receptor alpha signaling (AID 588544);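 further: 0% = DMSO basal wells and 100% = reference agonist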
Sequence of Retinoic acid receptor RXR-alpha (Homo sapiens) (P19793 whole entry, looked up): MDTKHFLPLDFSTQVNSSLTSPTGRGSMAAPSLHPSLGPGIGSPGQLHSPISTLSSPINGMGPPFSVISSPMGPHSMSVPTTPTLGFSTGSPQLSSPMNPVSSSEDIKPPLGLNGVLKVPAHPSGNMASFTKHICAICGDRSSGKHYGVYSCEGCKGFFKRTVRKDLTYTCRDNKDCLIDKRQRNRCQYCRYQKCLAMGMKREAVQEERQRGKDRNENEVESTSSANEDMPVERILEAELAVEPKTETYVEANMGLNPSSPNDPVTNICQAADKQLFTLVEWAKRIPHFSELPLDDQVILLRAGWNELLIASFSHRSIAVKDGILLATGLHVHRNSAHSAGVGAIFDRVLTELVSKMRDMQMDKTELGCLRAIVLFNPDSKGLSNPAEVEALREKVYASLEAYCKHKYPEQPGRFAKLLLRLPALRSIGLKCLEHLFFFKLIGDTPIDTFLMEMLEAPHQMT

[9] = target: Thyroid hormone receptor beta (Homo sapiens) (UniProt P10828); experiment: qHTS assay for small molecule agonists of thyroid hormone receptor beta signaling (AID 588545)
Sequence of Thyroid hormone receptor beta (Homo sapiens) (P10828 whole entry, looked up): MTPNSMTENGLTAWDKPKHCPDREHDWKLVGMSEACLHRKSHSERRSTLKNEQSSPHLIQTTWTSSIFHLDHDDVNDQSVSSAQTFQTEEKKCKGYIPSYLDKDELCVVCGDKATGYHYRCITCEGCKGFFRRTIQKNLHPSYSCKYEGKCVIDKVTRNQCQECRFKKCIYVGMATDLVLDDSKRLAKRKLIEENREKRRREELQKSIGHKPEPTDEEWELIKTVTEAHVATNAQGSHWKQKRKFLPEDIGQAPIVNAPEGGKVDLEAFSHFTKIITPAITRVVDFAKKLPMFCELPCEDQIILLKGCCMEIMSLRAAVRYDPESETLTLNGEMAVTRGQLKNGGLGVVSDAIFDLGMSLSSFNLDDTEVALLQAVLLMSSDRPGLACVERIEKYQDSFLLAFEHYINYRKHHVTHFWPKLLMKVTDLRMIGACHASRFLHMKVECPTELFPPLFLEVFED
How it was run: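 In this cell-based screen, titrated compounds act on HEK 293 cells held in medium with 2% charcoal/dextran FBS, NEAA and pyruvate for 18 hrs at 37 C. Responses are expressed relative to T3 (10 nM) as 100% and basal DMSO as 0%.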

[10] = qHTS assay for small molecule antagonists of retinoid X receptor alpha signaling (AID 588546; active means well fitted inhibition curve with a large enough effect in the signal ratio, with a control signal flat, not every such curve was filed as active; the % refers to the signal ratio;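 further: cells stimulated with 9-cis-retinoic acid as agonist; on the % scale 0 is the no-effect control and ±100 the full control effect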); details: HEK293T RXRa-UAS-bla, beta-lactamase ratio, antagonist mode; measured here: W530 green channel, cytotoxicity proxy
How it was run: (§2)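 Beta-lactamase reporter inhibition, read as CCF4 fluorescence ratio (ex 405, em 460/530 nm) after 2 h at RT. HEK293T UAS-bla cells, 2500/well, were stimulated with 9-cis-RA at 500 or 100 nM final alongside test compound for 18 h at 37 C.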

[11] = target: Retinoic acid receptor RXR-alpha (Homo sapiens) (UniProt P19793); experiment: as above; details: HEK293T RXRa-UAS-bla, beta-lactamase ratio, antagonist mode
How it was run: as §2

[12] = qHTS assay for small molecule activators of the p53 signaling pathway (AID 651743; active means well fitted activation curve with a large enough effect in the signal ratio, not every such curve was filed as active; the % refers to the signal ratio; further: series mostly up to about 92 µM; % of control where 0% means no effect); details: HCT-116 p53RE-bla, beta-lactamase FRET ratio, 16 h; activation: stronger effect = higher value
How it was run: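 p53RE-bla HCT-116 cells carrying a beta-lactamase reporter under p53 response elements were exposed to compounds for 16 hours at 37 C. Reporter activity read as fluorescence after 2 hours at room temperature with LiveBLAzer B/G FRET substrate.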

[13] = qHTS assay for small molecule activators of the nuclear factor-kappa B (NF-kB) signaling pathway (AID 651749; active means well fitted activation curve with a large enough effect in the signal ratio; the % refers to the signal ratio; further: series mostly up to about 77 µM; % of control where 0% means no effect); details: NF-kB-bla ME-180 cells, beta-lactamase FRET ratio, 16 h; activation: stronger effect = higher value
How it was run: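 NF-kB-bla ME-180 cells carrying a beta-lactamase reporter under an NF-kB response element, 2,000 cells/well, exposed to compound for 16 hr at 37C; FRET-based beta-lactamase fluorescence read-out of pathway activation.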

[14] = target: Peroxisome proliferator-activated receptor alpha (Homo sapiens) (UniProt Q07869); experiment: qHTS assay for small molecule agonists of the peroxisome proliferator-activated receptor alpha (PPARalpha) signaling pathway (AID 651778; active means well fitted curve in the direction sought with a large enough effect; an effect the other way counts as inactive or inconclusive; further: % of control where 0% means no effect); details: PathHunter PPARalpha complementation, chemiluminescence, 6 h; max response: stronger effect = higher value
Sequence of Peroxisome proliferator-activated receptor alpha (Homo sapiens) (Q07869 whole entry, looked up, the tested form may be a part): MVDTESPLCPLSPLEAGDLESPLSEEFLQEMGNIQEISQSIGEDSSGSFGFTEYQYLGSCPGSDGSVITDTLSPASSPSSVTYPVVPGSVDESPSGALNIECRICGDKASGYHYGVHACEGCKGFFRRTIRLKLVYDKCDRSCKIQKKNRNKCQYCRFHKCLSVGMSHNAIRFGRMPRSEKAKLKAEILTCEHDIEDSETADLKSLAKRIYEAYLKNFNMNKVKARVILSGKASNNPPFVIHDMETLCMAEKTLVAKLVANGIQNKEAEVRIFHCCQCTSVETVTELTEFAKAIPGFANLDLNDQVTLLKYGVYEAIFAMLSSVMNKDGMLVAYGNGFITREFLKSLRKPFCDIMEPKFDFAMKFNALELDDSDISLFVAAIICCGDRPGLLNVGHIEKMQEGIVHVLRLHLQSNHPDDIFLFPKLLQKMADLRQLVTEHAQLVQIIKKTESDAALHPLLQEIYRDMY
How it was run: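 Enzyme-fragment complementation assay in which ligand-bound PPARalpha translocates and forms an active enzyme that generates chemiluminescence. Cells were plated overnight, exposed to compound for 6 hr at 37 C, and then given detection reagent for 60 min at room temperature.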

[15] = qHTS assay for small molecule agonists of the antioxidant response element (ARE) signaling pathway measured by Nrf2-dependant transcriptional activity (AID 720636; active means well fitted curve in the direction sought with a large enough effect in the repeat runs; an effect the other way counts as inactive or inconclusive;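 further: HepG2 cells with an ARE-driven luciferase reporter; % of control where 0% means no effect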)
How it was run: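 HepG2 ARE-luc reporter line, 1% dialyzed FBS; 6 hr attachment at 37 C, compound pinned in, 16 hr at 37 C/5% CO2; ONE-Glo, 30 min RT, luminescence read.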

[16] = qHTS assay for small molecule agonists of the antioxidant response element (ARE) signaling pathway measured by Nrf2-dependant transcriptional activity - cell viability counter screen (AID 720653; active means well fitted curve in the direction sought with a large enough effect in the repeat runs; an effect the other way counts as inactive or inconclusive; further: on the % scale 0 is the no-effect control and ±100 the full control effect); details: ARE-bla HepG2 viability, CellTiter-Glo ATP luminescence, 16 h; max response: stronger effect = lower value
How it was run: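 ARE-bla HepG2 cells treated with compounds for 16 h at 37C; this counter screen measures viability as intracellular ATP by CellTiter-Glo luminescence after 30 min at room temperature.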

[17] = qHTS assay for cell viability of HEK293 cells (AID 743288; active means well fitted curve in the direction sought with a large enough effect; an effect the other way counts as inactive or inconclusive; further: on the % scale 0 is the no-effect control and ±100 the full control effect; nearly all actives have a fitted effect of over 50% in size); details: ATP luminescence (CellTiter-Glo), 18 h; max response: stronger effect = lower value
How it was run: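 HEK293 parental, 2,000 cells/well; ≥5 h pre-incubation 37 C; pintool compound addition; 18 h, 37 C; CellTiter-Glo 30 min RT; luminescence read.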

[18] = qHTS assay for cell viability of the p53RE-bla HCT-116 cell line (AID 743292; active means well fitted curve in the direction sought with a large enough effect; an effect the other way counts as inactive or inconclusive; further: on the % scale 0 is the no-effect control and ±100 the full control effect; nearly all actives have a fitted effect of over 55% in size)
How it was run: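 Luminescent ATP quantitation (CellTiter-Glo) served as the viability read-out; reagent was added after 16 h compound exposure at 37 C and read after 30 min at room temperature. Cells: p53RE-bla HCT-116, 4,000 per well.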

[19] = target: Nuclear receptor subfamily 1 group I member 2 (Rattus norvegicus) (UniProt Q9R1A7); experiment: qHTS assay for small molecule activators of the rat pregnane X receptor (rPXR) signaling pathway (AID 651751; call rule not given here; further: 0% is about no effect); details: rPXR reporter cells, luciferase (One-Glo), 24 h
Sequence of Nuclear receptor subfamily 1 group I member 2 (Rattus norvegicus) (Q9R1A7 whole entry, looked up): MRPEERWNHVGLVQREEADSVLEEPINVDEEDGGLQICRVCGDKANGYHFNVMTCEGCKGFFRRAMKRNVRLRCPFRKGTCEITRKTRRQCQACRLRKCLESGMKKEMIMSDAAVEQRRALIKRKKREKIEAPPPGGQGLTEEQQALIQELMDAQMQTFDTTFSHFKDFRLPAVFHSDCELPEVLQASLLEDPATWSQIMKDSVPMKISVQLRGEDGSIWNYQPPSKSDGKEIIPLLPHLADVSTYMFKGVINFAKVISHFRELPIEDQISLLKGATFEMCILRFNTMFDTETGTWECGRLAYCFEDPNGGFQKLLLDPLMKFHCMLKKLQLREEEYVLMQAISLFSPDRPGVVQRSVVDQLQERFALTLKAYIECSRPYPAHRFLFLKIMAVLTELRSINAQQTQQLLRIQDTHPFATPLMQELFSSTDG

SMILES: CCCOC(=O)c1cc(O)c(O)c(O)c1
- activation [1]: -0.748% (inactive)

SMILES: CCC1CO1 (configuration not stated)
- activation [1]: -1.53% (inactive)

SMILES: COCC(=O)N(c1c(C)cccc1C)N1CCOC1=O
- Potency [2]: inactive
- outcome [3]: inactive
- max response [4]: -6.17%
- Potency [5]: inactive
- Potency [6]: inactive
- outcome [7]: inactive
- Potency [8]: inactive
- Potency [9]: inactive
- max response [10]: -10.4%
- max response [11]: 4.82% (inactive)
- activation [12]: -3.26% (inactive)
- activation [13]: -1.88% (inactive)
- max response [14]: 0.278% (inactive)
- Potency [15]: inactive
- max response [16]: 1.06% (inactive)
- max response [17]: 2.38% (inactive)
- Potency [18]: inactive
- max response [19]: 3.21% (inactive)

SMILES: CC(=O)Nc1ccc(C(=O)CCl)cc1
- activation [1]: 2.69% (inactive)

SMILES: CCOCCOCC
- activation [1]: -1.11% (inactive)

SMILES: CC(C)(C)c1ccc(O)c(C(C)(C)C)c1
- activation [1]: 3.24% (inactive)

SMILES: CSCCC=O
- activation [1]: -2.56% (inactive)

SMILES: CC1CCC2CC1C2(C)C (configuration not stated)
- activation [1]: 3.3% (inactive)

SMILES: COc1cccc(N)c1
- activation [1]: 2.13% (inactive)

SMILES: O=C(O)CN(CCO)CCN(CC(=O)O)CC(=O)O
- activation [1]: -2.73% (inactive)

SMILES: CCCCCCCCCCO
- activation [1]: -3.92% (inactive)

SMILES: Cc1nn(C)c(Oc2ccccc2)c1/C=N/OCc1ccc(C(=O)OC(C)(C)C)cc1
- activation [1]: 6.71% (inactive)

SMILES: CCOC(=O)C(C)Oc1ccc(Oc2cnc3cc(Cl)ccc3n2)cc1 (configuration not stated)
- activation [1]: -3.91% (inactive)

SMILES: CCC(C)(C)C(=O)O
- activation [1]: 0.339% (inactive)

SMILES: Clc1ccccn1
- activation [1]: -2.48% (inactive)
- outcome [3]: inactive

SMILES: Cl[Si](Cl)(c1ccccc1)c1ccccc1
- activation [1]: 3.41% (inactive)
- outcome [3]: inactive

SMILES: O=C(O)CCSSCCC(=O)O
- activation [1]: -1.56% (inactive)
- outcome [3]: inactive

SMILES: O=C(O)CCCCCCCCC(=O)O
- activation [1]: -3.53% (inactive)
- outcome [3]: inactive

SMILES: O=C(O)c1ccccc1[N+](=O)[O-]
- activation [1]: -1.37% (inactive)
- outcome [3]: inactive

SMILES: COc1nc(C)nc(NC(=O)NS(=O)(=O)c2ccccc2OCCCl)n1
- activation [1]: -2.13% (inactive)
- outcome [3]: inactive

SMILES: O=C(O)CNC(=O)c1ccc([N+](=O)[O-])cc1
- activation [1]: 1.14% (inactive)
- outcome [3]: inactive

SMILES: COC(=O)CCCCC(=O)OC
- activation [1]: -2.8% (inactive) and 3.47% (inactive) and -2.74% (inactive)
- outcome [3]: inactive
